Bioassay records deposited in PubChem BioAssay by National Center for Advancing Translational Sciences (NCATS).
Apoferritin bind: qHTS Assay for Identification of Novel General Anesthetics | Potency, µM (highest dose often 77.5 µM), most hits filed as inhibitors | Ferritin light chain (Equus caballus), P02791 | 350,000 tested, 0.074% active | apoferritin/1-aminoanthracene competitive binding, fluorescence; further: nearly all actives have a fitted effect of over 20% in size
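10 uM apoferritin + 50% sat. 1-AMA, PBS; cpd 10 min RT; Ex380/Em535 endpoint; normalized to free probe vs complex; 4-param Hill fit; propofol titration as pos. ctrl.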
GALK inh: qHTS Assay for Inhibitors of Human Galactokinase (GALK) | Potency, µM (series often up to 57.5 µM), hits mostly inhibitors | Purified GALK, Kinase-Glo residual ATP luminescence | 270,000 tested, 0.007% active | P51570
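Kinase-Glo Plus luminescence measured ATP left after a 1 h room-temperature reaction. The reaction used 5 nM GALK, 100 uM galactose and 35 uM ATP at pH 8.0 (20 mM HEPES, 5 mM MgCl2, 60 mM NaCl, 1 mM DTT, 0.01% BSA).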
PKM2 act: qHTS Assay for Activators of Human Muscle isoform 2 Pyruvate Kinase; 260,000 tested, 0.34% active; purified PKM2, Kinase-Glo ATP luminescence, activation; response scale: 0% is enzyme alone, no compound; Pyruvate kinase PKM (Homo sapiens), P14618; Potency, µM (series often up to 57.5 µM), hits mostly activators; further: nearly all actives have a fitted effect of over 55% in size
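Kinase-Glo luminescence reports ATP generated from ADP (0.1 mM) and PEP (0.5 mM) by purified hPK-M2 after 1 h at room temperature, pH 7.2 imidazole buffer; intermediate enzyme activity allows detecting inhibitors and activators.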
TrxR1 substrate: qHTS Assay for Substrates of Mammalian Selenoprotein Thioredoxin Reductase 1 (TrxR1): qHTS. Thioredoxin reductase 1, cytoplasmic (Rattus norvegicus), O89049. purified TrxR1 substrate turnover, NADPH consumption readout. Potency, µM (doses to about 114 µM). 390,000 tested, 0.01% active. AID 588456, 2011; further: nearly all actives have a fitted effect of over 50% in size
Target sequence (O89049 whole entry, looked up): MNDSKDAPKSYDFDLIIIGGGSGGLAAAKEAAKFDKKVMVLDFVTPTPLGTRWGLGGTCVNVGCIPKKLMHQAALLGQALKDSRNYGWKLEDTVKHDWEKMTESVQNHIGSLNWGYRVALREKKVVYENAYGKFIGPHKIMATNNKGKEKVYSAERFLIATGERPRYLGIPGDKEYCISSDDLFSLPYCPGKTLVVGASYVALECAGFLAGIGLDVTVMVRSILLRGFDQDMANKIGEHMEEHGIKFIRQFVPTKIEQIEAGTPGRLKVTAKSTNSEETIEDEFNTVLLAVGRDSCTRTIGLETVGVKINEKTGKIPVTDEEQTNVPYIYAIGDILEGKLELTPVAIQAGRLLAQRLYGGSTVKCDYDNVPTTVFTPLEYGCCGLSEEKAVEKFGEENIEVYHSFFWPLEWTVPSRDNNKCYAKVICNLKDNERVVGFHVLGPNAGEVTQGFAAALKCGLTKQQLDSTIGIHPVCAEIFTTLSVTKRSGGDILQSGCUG
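Rat TrxR1, dispensed at 90 nM, was prereduced with 400 uM NADPH (final) for 5 min at ~22 deg C, then incubated with compound 15 min before 400 uM selenite. A first-read NADPH fluorescence drop versus no-compound background flagged substrates.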
IDH1 R132H inh: qHTS for Inhibitors of mutant isocitrate dehydrogenase 1 (IDH1): qHTS; Isocitrate dehydrogenase [NADP] cytoplasmic (Homo sapiens), O75874; IDH1-R132H enzyme, NADPH consumption, diaphorase/resazurin fluorescence; Potency, µM (top dose mostly 76.6 µM), most hits filed as inhibitors; 390,000 tested, 0.093% active; AID 602179, 2012; further: nearly all actives have a fitted effect of over 65% in size
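IDH1-R132H (0.5 ug/mL dispensed) in pH 7.5 Tris buffer was preincubated 30 min with compound, then given a substrate mix of 0.016 mM NADPH and 2 mM alpha-KG for 80 min at room temperature; remaining NADPH was read by diaphorase/resazurin fluorescence.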
rTrxR1 inhibitor: qHTS Assay for Inhibitors of Mammalian Selenoprotein Thioredoxin Reductase 1 (TrxR1): qHTS; recombinant rTrxR1, NADPH fluorescence consumption, selenite substrate; Thioredoxin reductase 1, cytoplasmic (Rattus norvegicus), O89049; AID 588453, 2011; 390,000 tested, 1% active; Potency, µM (doses to about 114 µM), most hits filed as inhibitors; further: nearly all actives have a fitted effect of over 65% in size
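Rat TrxR1 (90 nM in the dispensed reagent) was pre-reduced with 400 uM NADPH for 5 min at room temperature, then incubated with compound for 15 min. After 400 uM selenite was added, NADPH fluorescence (Ex 340/Em 450 nm) was followed for 8 min.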
Numbers stand for hits; – = inactive; ? = inconclusive; · = not tested or not shown; [ ] = another dose, or the depositor's remark. The list is not random: actives were taken first. Their share in the collection is about 1.3%. The call rests on the fitted dose curve; in most records, active means well fitted curve in the direction sought with a large enough effect; inconclusive means small, poorly fitted or top-dose-only effect, or another doubt; inactive means no such curve, though single readings can be large; an effect the other way counts as inactive or inconclusive.

SMILES	Apoferritin bind	GALK inh	PKM2 act	TrxR1 substrate	IDH1 R132H inh	rTrxR1 inhibitor
COc1ccc(S(=O)(=O)Nc2ccc3c(c2)OCO3)cc1	–	–	25µM	–	–	–
COc1cc2c(cc1OC)CN(S(=O)(=O)c1cccs1)CC2	–	·	?	–	–	–
COc1ccc(C(=O)N/C(=C/c2cccs2)c2nc3ccccc3[nH]2)cc1OC	·	·	?	–	–	–
CC(C)(C)c1nc(S(=O)(=O)c2ccc(Cl)cc2)c(N2CCOCC2)o1	–	–	–	–	–	?
COc1cc(-c2noc(C)c2C#Cc2ccc(N)cc2)cc(OC)c1OC	–	·	–	–	?	–
C=CCn1c(SCC(N)=O)nc2scc(-c3ccc(C)o3)c2c1=O	–	–	32µM	–	–	?
O=C(CCS(=O)(=O)c1ccc(Br)cc1)Nc1ccccc1Cl	–	·	·	–	–	–
CC(=O)c1cccc(-n2c(CCC(=O)O)ccc2-c2ccccc2)c1	–	·	·	–	–	50µM
CCN1CCOC(=O)C1CC(=O)Nc1cc(Cl)ccc1OC (configuration not stated)	–	·	·	–	–	11µM
CCN(CC)c1ccc(NC(=O)C2CCN(c3nnc(-n4cccc4)s3)CC2)c(C)c1	–	·	·	–	–	–
CC(=O)Oc1ccccc1/C=C/c1ccc2ccccc2[n+]1C	–	–	–[11.5 µM]	–	–	20µM
COc1cc2nc(N3CCCN(C)CC3)nc(Nc3ccncc3)c2cc1OC	·	·	·	–	·	–
COc1ccc(N2C(=O)C(Cl)=C(Oc3cccc(OC)c3)C2=O)cc1	–	–	–	–	–	0.45µM
Cc1ccc(/C=C/C(=O)Nc2ccc(N(C)C)cc2)o1	–	–	–	–	–	–
CC(=Nc1ccccc1N)c1c(C)cc(=O)n(O)c1O	–	·	·	·	·	·
CC(=O)c1cc2c(cc1NC(=O)Cn1nc(-c3ccc(C)cc3)ccc1=O)OCO2	–	–	·	–	–	–
O=C(O)c1ccc2c3c(ncnc13)-c1ccccc1C2=O	–	–	–	–	–	10µM
CC[C@]1(c2cccc(C)c2)C(=O)N(C(=O)OC)N1C(=O)OC	–	·	–	–	–	1.6µM
Nc1nc(Sc2c([N+](=O)[O-])cc(C(F)(F)F)cc2[N+](=O)[O-])n[nH]1	–	–	–	–	–	15.8µM
O=C(c1ccco1)N1CCN(C(=O)c2cc(-c3ccccn3)nc3ccccc23)CC1	–	–	20µM	–	–	?
c1ccc2cnccc2c1	·	·	·	–	·	–
CNc1ccc(Br)cc(C(=O)/C=C/c2cccc(OC)c2OC)c1=O	–	–	?	–	–	–
Cc1ccc(CCNC(=O)C2CCC(=O)N(Cc3ccccc3F)C2)o1 (configuration not stated)	–	–	–	–	–	56.2µM
COc1cc2c(=O)c(C(=O)c3ccc(F)cc3)cn(Cc3cccc(F)c3)c2cc1OC	?	·	·	–	–	–
Cc1cc(C)c2c(=O)n(CC(=O)Nc3ccc(Br)c(C)c3)sc2n1	?	–	?	–	–	–
SMILES	Apoferritin bind	GALK inh	PKM2 act	TrxR1 substrate	IDH1 R132H inh	rTrxR1 inhibitor
CCCNS(=O)(=O)c1cccn1-c1ncc(C(F)(F)F)cc1Cl	?	–	?	–	–	–
NC(=O)CC(NC(=O)Cc1ccc(Br)cc1)c1ccc(NCCc2ccccc2F)c([N+](=O)[O-])c1 (configuration not stated)	–	–	1.6µM	–	–	–
COC(=O)/C(C#N)=C/c1ccc(-c2ccc(S(N)(=O)=O)cc2)o1	–	–	–	–	–	–
O=c1c(C(c2ccc(Br)cc2)c2c(O)nc3n(c2=O)CCCS3)c(O)nc2n1CCCS2	–	–	–	?	–	7.1µM
O=C(Oc1ccc([N+](=O)[O-])cc1)c1cncc(Br)c1	–	–	–	–	–	18µM
CCOc1ccc2nc(SC3CC(=O)N(c4ccccc4)C3=O)sc2c1 (configuration not stated)	–	–	–	–	–	?
COc1cc(/C=C2/C(=O)ON=C2c2ccccc2)ccc1O	–	–	–	–	–	13µM
CCc1cccc(NS(=O)(=O)c2ccc3c(c2)oc(=O)n3C)c1	–	–	3.2µM	–	–	–
Cc1ccc(S(=O)(=O)/C=C/C#N)cc1	–	·	·	–	·	0.95µM
CCOC(=O)c1nc(S(C)(=O)=O)ncc1Cl	–	–	–	–	–	18µM
Cc1c(Cl)cccc1-n1ncc(C(=O)NCc2cccs2)c1C1CCN(C(=O)OC(C)(C)C)CC1	–	·	·	–	–	–
CCOC(=O)c1c(-c2ccc(C)o2)csc1NC(=O)CSc1nnnn1-c1ccccc1	?	–	7.94µM	–	–	2.82µM
COc1ccc(/C=C/C(=O)NCCc2ccc(S(N)(=O)=O)cc2)cc1	–	–	–	–	–	–
Cn1c(=O)c2[nH]c(-c3ccccc3)c(O)c2n(C)c1=O	–	–	1.4µM	–	–	?
Cc1ccc(OCC(=O)Nc2cc(Cl)ccc2-n2cncn2)c(C)c1	·	·	·	·	–	·
O=C(/C=C/c1ccco1)NCc1ccc(F)cc1	–	–	–	–	–	?
